# Assay results as given in PubChem BioAssay AID1159580 (chemical genetic matrix, 2015).
# Values joined by “and” are separate entries in the source; they are usually repeats but may differ in a detail not shown here. Identical values can stand only once. About 2,000 (36%) of roughly 5,500 compounds were called active. Inconclusive results (about 18%) are left out. No stated cut-off is given here; in the data, active means normalized growth mostly below about 0.91 (no sharp cut-off); inconclusive means no clear call, values can overlap the other calls; inactive means mostly above about 0.92. The list shows a part of the results.
# Assay: chemical genetic growth profiling, strain panel (AID 1159580);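 further: tested at 20 µM; growth read once vehicle control cultures reached saturation at 30 °C; 1 = growth at the plate median or of vehicle wells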
# Settings: S. cerevisiae deletion strains, growth OD
smiles,measurement,setting,value
CCCCOc1ccc(C(=O)CCN2CCCCC2)cc1,normalized growth,"locus YAL013W, strain DEP1, stronger effect = lower value",0.807 (active)
same,normalized growth,"locus YAL021C, strain ccr4, stronger effect = lower value",0.871 (active)
same,normalized growth,"locus YAL026C, strain drs2, stronger effect = lower value",0.107 (active)
same,normalized growth,"locus YAL030W, strain snc1, stronger effect = lower value",0.977 (inactive)
same,normalized growth,"locus YBL061C, strain skt5, stronger effect = lower value",0.968 (inactive)
same,normalized growth,"locus YBR009C, strain hhf1, stronger effect = lower value",0.879 (active)
same,normalized growth,"locus YBR021W, strain FUR4, stronger effect = lower value",0.918 (inactive)
same,normalized growth,"locus YBR023C, strain chs3, stronger effect = lower value",0.95 (inactive)
same,normalized growth,"locus YBR171W, strain sec66, stronger effect = lower value",0.981 (inactive)
same,normalized growth,"locus YBR229C, strain ROT2, stronger effect = lower value",1 (inactive)
same,normalized growth,"locus YBR231C, strain swc5, stronger effect = lower value",0.866 (active)
same,normalized growth,"locus YBR279W, strain paf1, stronger effect = lower value",0.931 (active)
same,normalized growth,"locus YCL011C, strain gbp2, stronger effect = lower value",0.966 (inactive)
same,normalized growth,"locus YCL016C, strain dcc1, stronger effect = lower value",0.927 (inactive)
same,normalized growth,"locus YCL029C, strain bik1, stronger effect = lower value",0.857 (active)
same,normalized growth,"locus YCL061C, strain MRC1, stronger effect = lower value",0.875 (active)
same,normalized growth,"locus YCL069W, strain vba3, stronger effect = lower value",0.139 (active)
same,normalized growth,"locus YCR088W, strain abp1, stronger effect = lower value",0.94 (inactive)
same,normalized growth,"locus YDL005C, strain med2, stronger effect = lower value",0.994 (inactive)
same,normalized growth,"locus YDL035C, strain GPR1, stronger effect = lower value",0.772 (active)
same,normalized growth,"locus YDL040C, strain nat1, stronger effect = lower value",0.989 (inactive)
same,normalized growth,"locus YDL074C, strain BRE1, stronger effect = lower value",0.5 (active)
same,normalized growth,"locus YDL101C, strain DUN1, stronger effect = lower value",0.907 (inactive)
same,normalized growth,"locus YDL134C, strain PPH21, stronger effect = lower value",0.137 (active)
same,normalized growth,"locus YDL185W, strain tfp1, stronger effect = lower value",0.961 (inactive)
same,normalized growth,"locus YDL192W, strain arf1, stronger effect = lower value",0.54 (active)
same,normalized growth,"locus YDR001C, strain nth1, stronger effect = lower value",0.992 (inactive)
same,normalized growth,"locus YDR069C, strain doa4, stronger effect = lower value",0.898 (active)
same,normalized growth,"locus YDR101C, strain arx1, stronger effect = lower value",0.951 (inactive)
same,normalized growth,"locus YDR137W, strain rgp1, stronger effect = lower value",0.769 (active)
same,normalized growth,"locus YDR159W, strain sac3, stronger effect = lower value",0.913 (inactive)
same,normalized growth,"locus YDR162C, strain NBP2, stronger effect = lower value",0.44 (active)
same,normalized growth,"locus YDR195W, strain ref2",1.29 [resistant] (active)
same,normalized growth,"locus YDR297W, strain sur2, stronger effect = lower value",0.952 (inactive)
same,normalized growth,"locus YDR318W, strain mcm21, stronger effect = lower value",0.0958 (active)
same,normalized growth,"locus YDR334W, strain swr1, stronger effect = lower value",0.851 (active)
same,normalized growth,"locus YDR335W, strain msn5, stronger effect = lower value",0.277 (active)
same,normalized growth,"locus YDR388W, stronger effect = lower value",0.53 (active)
same,normalized growth,"locus YDR392W, strain spt3, stronger effect = lower value",0.108 (active)
same,normalized growth,"locus YDR502C, strain sam2, stronger effect = lower value",0.657 (active)
same,normalized growth,"locus YEL003W, strain gim4, stronger effect = lower value",0.888 (active)
same,normalized growth,"locus YEL037C, strain rad23, stronger effect = lower value",0.853 (active)
same,normalized growth,"locus YEL061C, strain CIN8 (second series), stronger effect = lower value",0.446 (active)
same,normalized growth,"locus YEL061C, strain CIN8, stronger effect = lower value",0.675 (active)
same,normalized growth,"locus YER015W, strain faa2, stronger effect = lower value",0.967 (inactive)
same,normalized growth,"locus YER016W, strain bim1, stronger effect = lower value",0.9 (active)
same,normalized growth,"locus YER110C, stronger effect = lower value",0.275 (active)
same,normalized growth,"locus YER111C, strain swi4, stronger effect = lower value",0.979 (inactive)
same,normalized growth,"locus YER155C, strain BEM2 (second series), stronger effect = lower value",0.146 (active)
same,normalized growth,"locus YER155C, strain BEM2, stronger effect = lower value",0.258 (active)
same,normalized growth,"locus YER167W, strain BCK2, stronger effect = lower value",0.277 (active)
same,normalized growth,"locus YFR010W, strain ubp6, stronger effect = lower value",0.815 (active)
same,normalized growth,"locus YGL078C, strain dbp3, stronger effect = lower value",0.928 (inactive)
same,normalized growth,"locus YGL086W, strain mad1, stronger effect = lower value",0.157 (active)
same,normalized growth,"locus YGL167C, strain pmr1, stronger effect = lower value",0.986 (inactive)
same,normalized growth,"locus YGL173C, strain kem1, stronger effect = lower value",0.845 (active)
same,normalized growth,"locus YGL227W, strain vid30, stronger effect = lower value",0.997 (inactive)
same,normalized growth,"locus YGL240W, strain doc1, stronger effect = lower value",0.85 (active)
same,normalized growth,"locus YGL248W, strain PDE1, stronger effect = lower value",0.0961 (active)
same,normalized growth,"locus YGL253W, strain hxk2, stronger effect = lower value",0.252 (active)
same,normalized growth,"locus YGR078C, strain PAC10, stronger effect = lower value",0.187 (active)
same,normalized growth,"locus YGR135W, strain pre9, stronger effect = lower value",0.42 (active)
same,normalized growth,"locus YGR229C, strain SMI1, stronger effect = lower value",0.428 (active)
same,normalized growth,"locus YGR252W, strain gcn5, stronger effect = lower value",0.402 (active)
same,normalized growth,"locus YHR013C, strain ard1, stronger effect = lower value",0.707 (active)
same,normalized growth,"locus YHR027C, strain rpn1, stronger effect = lower value",0.901 (active)
same,normalized growth,"locus YHR030C, strain SLT2, stronger effect = lower value",0.135 (active) and 0.992 (inactive)
same,normalized growth,"locus YHR079C, strain IRE1 (second series), stronger effect = lower value",0.854 (active)
same,normalized growth,"locus YHR079C, strain IRE1, stronger effect = lower value",1.04 (inactive)
same,normalized growth,"locus YHR094C, strain hxt1, stronger effect = lower value",0.0833 (active)
same,normalized growth,"locus YHR129C, strain ARP1, stronger effect = lower value",0.413 (active)
same,normalized growth,"locus YHR142W, strain chs7, stronger effect = lower value",0.155 (active)
same,normalized growth,"locus YHR200W, strain rpn10, stronger effect = lower value",0.838 (active)
same,normalized growth,"locus YIL066C, strain RNR3, stronger effect = lower value",0.134 (active)
same,normalized growth,"locus YIL073C, strain SPO22, stronger effect = lower value",0.281 (active)
same,normalized growth,"locus YIL125W, strain kgd1, stronger effect = lower value",0.957 (inactive)
same,normalized growth,"locus YIR030C, strain dcg1, stronger effect = lower value",0.486 (active)
same,normalized growth,"locus YJL092W, strain hpr5, stronger effect = lower value",0.918 (inactive)
same,normalized growth,"locus YJL095W, strain BCK1 (second series), stronger effect = lower value",0.734 (active)
same,normalized growth,"locus YJL095W, strain BCK1, stronger effect = lower value",0.415 (active) and 0.996 (inactive)
same,normalized growth,"locus YJL115W, strain asf1, stronger effect = lower value",0.926 (inactive)
same,normalized growth,"locus YJL129C, strain trk1, stronger effect = lower value",0.899 (inactive)
same,normalized growth,"locus YJL134W, strain LCB3, stronger effect = lower value",0.533 (active)
same,normalized growth,"locus YJL154C, strain vps35, stronger effect = lower value",0.968 (inactive)
same,normalized growth,"locus YJL164C, strain tpk1, stronger effect = lower value",0.883 (active)
same,normalized growth,"locus YJL166W, strain qcr8, stronger effect = lower value",0.925 (inactive)
same,normalized growth,"locus YJL168C, strain set2, stronger effect = lower value",0.468 (active)
same,normalized growth,"locus YJL187C, strain SWE1 (second series), stronger effect = lower value",0.84 (active)
same,normalized growth,"locus YJL187C, strain SWE1, stronger effect = lower value",0.962 (inactive)
same,normalized growth,"locus YJR043C, strain POL32, stronger effect = lower value",0.636 (active)
